Source: PubChem BioAssay AID588335 (The Scripps Research Institute Molecular Screening Center, 2011)
Screen size: about 360,000 compounds; about 4,500 (1.2%) were called active. Only a selection was taken, and actives are over-represented in it overall. Unmarked numbers belong to inactive results. No stated cut-off is given here; in the data, active means inhibition above about 30%; inactive means the rest.

Experiment: GDH-TPI coupling enzyme inhibitors, primary screen, artefact control for M. tuberculosis FBA inhibitor project, biochemical, absorbance, full deck (AID 588335);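 further: 0% = DMSO wells and 100% = wells lacking the enzyme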
Conditions: GDH-TPI coupled enzyme counterscreen, NADH absorbance; at 4.8 µM; hits give high values
Work on `NC(=O)Cn1nc([N+](=O)[O-])nc1Oc1ccc(Br)cc1` yielded an inhibition of -2.44%. Compound `COc1ccc(CCC(=O)N2CCN(S(=O)(=O)c3ccc(OC)cc3)CC2)cc1` has an inhibition of 1.81%. `CCCc1ccc(C(O)c2ncc(-c3cccc(OC)c3)[nH]2)cc1` (stereo not drawn) gave an inhibition of -5.36%. `C=C(C)CNC(=S)/N=c1\scc(C)n1CC` showed an inhibition of 13.2%. `CC(=O)C1=C(O)C(=O)N(c2ccc(Br)cc2)C1c1ccc([N+](=O)[O-])cc1` (stereo not drawn) gave an inhibition of 21.6%. With `Cc1ccc(-c2nn(C(C)(C)C)c3ncnc(N)c23)cc1` the inhibition was 11.5%. Compound `O=C(O)CCn1c(SCc2cc(=O)n3ccccc3n2)nc2ccsc2c1=O` has an inhibition of 7.77%. Work on `Cn1c(=O)c2c(nc(N3CCCCCC3)n2CC(O)COc2ccc(Cl)cc2)n(C)c1=O` (stereo not drawn) yielded an inhibition of 3.88%. With `CCSc1nc2sc3c(c2c(=O)n1-c1ccc(C)cc1)CCN(C)C3` the inhibition was 30.7% (active). `COC(=O)c1cc(S(=O)(=O)N2CCC(C(N)=O)CC2)oc1C` gave an inhibition of 0.74%. Compound `CSc1ccc(-c2c(C#N)c(N)nc3c2c(C)nn3-c2ccccc2)cc1` has an inhibition of 21.3%. For `O=c1c2sccc2nc(SCc2cc(=O)n3ccccc3n2)n1-c1ccc(Br)cc1`, the inhibition was 32.1% (active). In the case of `CCOC(=O)c1ccc(S(=O)(=O)N(CCO)Cc2cc3cc(OC)c(OC)cc3[nH]c2=O)cc1`, the inhibition is reported as 20.5%. Work on `O=C1NC(c2ccccc2)Cc2ccncc21` (stereo not drawn) yielded an inhibition of 13.4%. In the case of `O=C(/C=C/c1ccc(Cl)c([N+](=O)[O-])c1)c1ccc(O)cc1`, the inhibition is reported as 40.7% (active). `CCOC(=O)N1CCN(C(=O)c2ccc3nc4cc(Cl)ccc4c(=O)n3c2)CC1` showed an inhibition of -6.67%. For `COc1ccccc1CN1CCN(C(=O)Cc2ccccc2)CC1`, the inhibition was 6.8%. `CN(C)c1ccc(-c2nnc(-c3cccnc3)o2)cc1` gave an inhibition of 30%. For `CN(C)/C=C1\C=C(c2ccccc2)OC1=O`, the inhibition was 17.7%. With `C/C(=C\C(=O)c1ccccc1)Nc1cccc(O)c1` the inhibition was 8.48%. In the case of `NC(=S)c1ccc(C(N)=S)o1`, the inhibition is reported as 33.3% (active). Compound `CCn1c(NC(=O)c2nn(C)cc2Br)nc2ccccc21` has an inhibition of 6.37%. For `C/C(=N\NC(=O)c1cccc([N+](=O)[O-])c1)c1cccnc1`, the inhibition was 3.57%. Work on `COc1ccc(O)c(C(=O)c2cnc3onc(C(C)C)c3c2)c1` yielded an inhibition of 5.83%. With `O=C(NC(=S)Nc1ccccc1C(=O)O)c1ccc(-c2ccc(Br)cc2)o1` the inhibition was 40.9% (active). With `CCOC(=O)c1sc(NC(=O)c2sc(C)nc2C)nc1C` the inhibition was 34.6% (active). Work on `CN(C(=O)C1CCN(c2ncnc3c2nc2n3CCCCC2)CC1)C1CCCCC1` yielded an inhibition of -2.53%. With `O=C(NCCCN1CCCCC1)C1CCCN(c2ncnc3c2nc2n3CCCCC2)C1` (stereo not drawn) the inhibition was -16.5%. In the case of `CC(=O)c1sc(N/N=C/c2ccc(C(C)C)cc2)nc1C`, the inhibition is reported as 8.98%. For `CCCc1ccc(-c2c(C)sc(NC(=O)c3ccnn3C)c2C#N)cc1`, the inhibition was 17.4%. For `CN1CCN(c2ncc3c(n2)CC(c2ccccc2F)CC3=O)CC1` (stereo not drawn), the inhibition was 4.15%. In the case of `COc1ccc(-c2ccc(C(=O)NCCN3CCOCC3)c3occc23)c(C)c1`, the inhibition is reported as -2.68%. With `CC1CCN(C(=O)COC(=O)c2cc(=O)[nH]c3ccccc23)CC1` the inhibition was 13.7%. Work on `COc1cc(Cn2c3ccc(NC(=O)CC(C)c4ccccc4)cc3c(=O)n2C)ccc1F` (stereo not drawn) yielded an inhibition of 4%. Compound `CCN(CC)CCCNC(=S)N(CCO)Cc1cc2cc3c(cc2[nH]c1=O)OCO3` has an inhibition of 10.3%. In the case of `CC1CN/C(=C\C(=O)c2ccc(Br)cc2)C(=O)N1` (stereo not drawn), the inhibition is reported as 33.3% (active). Work on `N#CC1(Nc2ccc3c4c(cccc24)CC3)CCCCC1` yielded an inhibition of 18.6%. `C/C(=N\NC(=O)c1cccc(N2CCCC2=O)c1)c1ccc(N)cc1` gave an inhibition of 5.43%. Work on `COc1ccc(S(=O)(=O)N2CCCCCC2)cc1NC(=O)Cc1ccc(OC)c(OC)c1` yielded an inhibition of -2.16%. Compound `Cc1c(NC(=O)C(C)OC(=O)c2c3c(nc4ccccc24)CCC(C)C3)c(=O)n(-c2ccccc2)n1C` (stereo not drawn) has an inhibition of 3.38%. `CCCCNC(=O)N1CCN(S(C)(=O)=O)CC1` showed an inhibition of -0.96%. Compound `O=C(NCc1ccco1)/C(=C/c1cccc([N+](=O)[O-])c1)NC(=O)c1ccco1` has an inhibition of -4.48%. Compound `O=c1c2ccccc2c(-c2ccccc2)nn1-c1ccccn1` has an inhibition of 1.89%. `O=C(NCC1CCCO1)/C(=C/c1ccc(Cl)cc1)NC(=O)c1ccccc1` (stereo not drawn) gave an inhibition of 0%. Work on `CC1(C(=O)NS(=O)(=O)c2cccc(F)c2)CCN1C(=O)Cc1ccc(Cl)cc1Cl` (stereo not drawn) yielded an inhibition of 1.79%. For `COc1ccc(NC(=O)C2=CC(c3ccc(OC)c(OC)c3)=NS(=O)(=O)N2C)cc1`, the inhibition was 32.7% (active). For `CSc1nc2nc3c(c(=O)n2[nH]1)CCC3`, the inhibition was 5.66%. With `C=CCn1c(Cn2nnc3ccccc32)nnc1SCC(=O)N/N=C/c1cc(Br)cc(OC)c1O` the inhibition was 33.8% (active). `Cc1cc(NC(=O)/C=C/C(=O)N(c2ccccc2C)C(C(=O)NC2CCCC2)c2ccc(F)cc2)no1` (stereo not drawn) gave an inhibition of 15.8%. `COC(=O)c1ccc(COc2ccc(/C=C/C(=O)c3ccc(OC)c(CSCC(=O)O)c3)cc2OC)cc1` showed an inhibition of 7.37%. With `CN1CCN(CCCNC(=O)c2cc3c(=O)oc4ccccc4c3s2)CC1` the inhibition was 31.1% (active). In the case of `COc1ccc(S(=O)(=O)NC(C)C(=O)NCc2ccncc2)cc1Cl` (stereo not drawn), the inhibition is reported as -4.46%. For `CC1CC(=NNC(=O)C2COc3ccccc3O2)CC(C)(C)C1` (stereo not drawn), the inhibition was -8.18%. Work on `CSc1ccccc1NC(=O)c1cc(Cl)sc1Cl` yielded an inhibition of -10.3%. For `COc1ccc(C=C2CCC3C(CCCC34OCCO4)C2=O)cc1` (stereo not drawn), the inhibition was 25.5%. Compound `Cc1cccc(C(C)C)c1NC(=O)COC(=O)C1CC(=O)N(Cc2ccccc2)C1` (stereo not drawn) has an inhibition of -2.1%. In the case of `CSC1=N/C(=C\C=C\c2cccs2)C(=O)S1`, the inhibition is reported as 4.56%. `Cc1ccc(C(=O)N/C(=C\c2cn(C)c3ccccc23)C(=O)N2CCN(C)CC2)cc1` gave an inhibition of 18.5%.
